The text below walks through data of article PMC5540273 (PLoS ONE, 2017).

For experiment [1], the system named is RPS6KA5(Kin.Dom.2-C-terminal). The settings on record: concentration: 1 μM, replicates: in singlicate, n = 1.
Experiment [2] deals with T1, RSK1(Kin.Dom.1-N-terminal).
T1 construct: gene RPS6KA1
As to conditions: concentration: 1 μM, replicates: in singlicate, n = 1.

Experiment [3] deals with T2, RSK1(Kin.Dom.2-C-terminal).
T2 construct: gene RPS6KA1
As to conditions: concentration: 1 μM, replicates: in singlicate, n = 1.

The test system of experiment [4] is T3, RSK2(Kin.Dom.1-N-terminal).
T3 construct: gene RPS6KA3
The settings on record: concentration: 1 μM, replicates: in singlicate; n = 1.

In experiment [5] the test system is T4, RSK2(Kin.Dom.2-C-terminal).
T4 construct: gene RPS6KA3
The settings on record: concentration: 1 μM, replicates: in singlicate, n = 1.

Experiment [6] concerns T5, RSK3(Kin.Dom.1-N-terminal).
T5 construct: gene RPS6KA2
The settings on record: concentration: 1 μM, replicates: in singlicate, n = 1.

The subject of experiment [7] is T6, RSK3(Kin.Dom.2-C-terminal).
T6 construct: gene RPS6KA2
The settings on record: concentration: 1 μM, replicates: in singlicate; n = 1.

Experiment [8] deals with T7, RSK4(Kin.Dom.1-N-terminal).
T7 construct: gene RPS6KA6
As to conditions: concentration: 1 μM, replicates: in singlicate, n = 1.

For experiment [9], the system named is T8, RSK4(Kin.Dom.2-C-terminal).
T8 construct: gene RPS6KA6
The settings on record: concentration: 1 μM, replicates: in singlicate, n = 1.

The test system of experiment [10] is S6K1. The settings on record: concentration: 1 μM, replicates: in singlicate; n = 1.
For experiment [11], the system named is SBK1. As to conditions: concentration: 1 μM, replicates: in singlicate, n = 1.
The test system of experiment [12] is SGK2. The settings on record: concentration: 1 μM, replicates: in singlicate, n = 1.
For experiment [13], the system named is SGK3. The settings on record: concentration: 1 μM, replicates: in singlicate, n = 1.
Experiment [14] concerns SGK. The settings on record: concentration: 1 μM, replicates: in singlicate, n = 1.
For experiment [15], the system named is SIK2. As to conditions: concentration: 1 μM, replicates: in singlicate, n = 1.
Experiment [16] concerns SIK. As to conditions: concentration: 1 μM, replicates: in singlicate, n = 1.
In experiment [17] the test system is SLK. The settings on record: concentration: 1 μM, replicates: in singlicate, n = 1.
Experiment [18] relates to T9, SNARK.
T9 construct: gene NUAK2
As to conditions: concentration: 1 μM, replicates: in singlicate, n = 1.

Experiment [19] relates to SNRK. As to conditions: concentration: 1 μM, replicates: in singlicate; n = 1.
Experiment [20] relates to SRC. As to conditions: concentration: 1 μM, replicates: in singlicate, n = 1.

“And” between values parts separate entries of the source, which are not always exact repeats. Equal values may be shown once. Read-outs that look alike come from different tables or passages of the source.
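Also: KINOMEscan kinase panel screen.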

In the case of `COc1ccc(NC(=O)c2ccc(-c3cc(-c4nnc(C)o4)ccc3C)cc2)cc1` [GW595885], the “%Inh” value was 0% in experiment [1]; 17% in experiment [2]; 0% in experiment [3]; 0% in [4]; 0% in experiment [5]; 0% in experiment [6]. Also, the “%Inh” value came out at 0% in experiment [7]; 0% in experiment [8]; 5% in experiment [9]; 4% in [10]; 26% in experiment [11]; 2% in [12]. Also, the “%Inh” value came to 0% in experiment [13]; 1% in experiment [14]; 0% in experiment [15]; 0% in [16]; 10% in experiment [17]; 0% in experiment [18]. For the same compound, the “%Inh” value in experiment [19] and in experiment [20] was 0% in each case.

With `CCc1nc(-c2cccc(N(C)S(=O)(=O)c3ccccc3)c2)c(-c2ccnc(Nc3ccc(N4CCN(C(C)=O)CC4)nc3)n2)s1` [GSK1645895], the “%Inh” value in experiment [1] stood at 2%; in [2], 26%; in experiment [3], 24%; in experiment [4] it was 0%; in [5], 1%; in experiment [6], 8%. Besides, the “%Inh” value is 23% in [7]; 0% in experiment [8]; 20% in experiment [9]; 7% in experiment [10]; 5% in experiment [11]; 0% in experiment [12]. Further, the “%Inh” value in experiment [13] is 19%; in [14], 0%; in [15] it was 0%; in [16], 0%; in experiment [17] it was 3%; in [18] it was 23%. Besides, the “%Inh” value in experiment [19] turned out to be 0%; in [20] it was 16%.

For `Cl.O=S(=O)(c1cccc(F)c1)c1ccc(Nc2ncnc3cc(Br)sc23)cc1Cl` [GSK306886], the “%Inh” value in experiment [1] came out at 4%; in [2] it was 17%; in [3], 17%; in experiment [4] it was 0%; in experiment [5], 0%; in experiment [6] it was 0%. Besides, the “%Inh” value in [7] is listed as 31%; in [8] it was 0%; in [9], 14%; in experiment [10] it was 0%; in experiment [11], 0%; in [12], 0%. Further, the “%Inh” value in experiment [13] is given as 6%; in experiment [14], 0%; in experiment [15], 0%; in experiment [16], 0%; in experiment [17] it was 8%; in [18], 14%. Besides, the “%Inh” value in experiment [19] and in [20] was 0% throughout.

As for `O=C(NCCCN1CCCC1=O)c1cnc(NCc2cc(Cl)ccc2Cl)nc1NC1CCNCC1`, the “%Inh” value in experiment [1] is reported as 0%; in experiment [2], 100%; in experiment [3], 5%; in experiment [4], 0%; in experiment [5], 0%; in experiment [6], 39%. In addition, the “%Inh” value is recorded as 8% in experiment [7]; 0% in experiment [8]; 17% in experiment [9]; 26% in experiment [10]; 0% in experiment [11]; 0% in [12]. The “%Inh” value in experiment [13] came out at 0%; in experiment [14], 0%; in [15], 0%; in experiment [16], 7%; in [17], 14%; in experiment [18] it was 0%. Further, the “%Inh” value in experiment [19] and in experiment [20] was 0% each time.

As to `O=C(Nc1ccccc1F)NC1CCN(c2ccnc(Nc3ccc(F)cc3)n2)C1` (centres unmarked) [GSK1379722], the “%Inh” value in [1] came to 19%; in [2] it was 8%; in experiment [3], 0%; in experiment [4], 14%; in [5] it was 28%; in [6], 13%. The “%Inh” value in [7] was found to be 0%; in experiment [8], 0%; in experiment [9] it was 0%; in experiment [10], 11%; in experiment [11], 21%; in experiment [12], 0%. Moreover, the “%Inh” value in experiment [13] is 0%; in [14], 0%; in experiment [15] it was 0%; in [16], 0%; in experiment [17], 5%; in experiment [18], 0%. Also, the “%Inh” value in [19] and in experiment [20] was 0% each time.

For `COc1ccc(-c2nc3n(c2-c2ccncc2)CCC3)cc1` [SKF-104493], the “%Inh” value is 10% and 0% in experiment [1] (1 µM); 0% and 4% in experiment [2] (1 µM); 93.1% and 37% in experiment [3] (1 µM); 0% in experiment [4]; 12% and 5% in experiment [5] (1 µM); 1% and 0% in experiment [6] (1 µM). The “%Inh” value in experiment [7] was 0%; in experiment [8] (1 µM) it was 68% and 0%; in experiment [9] (1 µM), 59% and 63%; in experiment [10], 0%; in experiment [11] (1 µM) it was 27% and 8%; in [12] (1 µM), 16% and 0%. For the same compound, the “%Inh” value is 13% and 2% in [13] (1 µM); 7% and 0% in experiment [14] (1 µM); 0% and 2% in [15] (1 µM); 0% and 5% in [16] (1 µM); 20% and 36% in experiment [17] (1 µM); 7% and 2% in experiment [18] (1 µM). Moreover, the “%Inh” value in [19] is 0%; in experiment [20] (1 µM) it was 18% and 0%.

With `Cn1ccc2ncnc(Oc3ccc(NC(=O)Nc4cccnc4)c(Cl)c3)c21`, the “%Inh” value in experiment [1] came to 13%; in experiment [2], 0%; in experiment [3], 41%; in experiment [4], 1%; in experiment [5], 0%; in [6] it was 0%. The “%Inh” value turned out to be 17% in experiment [7]; 0% in experiment [8]; 3% in [9]; 0% in [10]; 0% in experiment [11]; 8% in [12]. Besides, the “%Inh” value in experiment [13] was found to be 0%; in experiment [14], 3%; in [15] it was 0%; in experiment [16] it was 19%; in experiment [17] it was 9%; in experiment [18], 0%. Also, the “%Inh” value in [19] stood at 0%; in experiment [20] it was 16%.
